# Results from ChEMBL document CHEMBL2218924, “A broad activity screen in support of a chemogenomic map for kinase signalling research and drug discovery” (Biochem J, 2013).
# Columns and labels:
# [1] = molecular target: Tyrosine-protein kinase SYK (Homo sapiens) (UniProt P43405); settings: at 10 µM
# [2] = molecular target: T1, Mitogen-activated protein kinase kinase kinase 7 (Homo sapiens) (UniProt O43318); settings: at 1 µM
# T1 sequence (whole entry): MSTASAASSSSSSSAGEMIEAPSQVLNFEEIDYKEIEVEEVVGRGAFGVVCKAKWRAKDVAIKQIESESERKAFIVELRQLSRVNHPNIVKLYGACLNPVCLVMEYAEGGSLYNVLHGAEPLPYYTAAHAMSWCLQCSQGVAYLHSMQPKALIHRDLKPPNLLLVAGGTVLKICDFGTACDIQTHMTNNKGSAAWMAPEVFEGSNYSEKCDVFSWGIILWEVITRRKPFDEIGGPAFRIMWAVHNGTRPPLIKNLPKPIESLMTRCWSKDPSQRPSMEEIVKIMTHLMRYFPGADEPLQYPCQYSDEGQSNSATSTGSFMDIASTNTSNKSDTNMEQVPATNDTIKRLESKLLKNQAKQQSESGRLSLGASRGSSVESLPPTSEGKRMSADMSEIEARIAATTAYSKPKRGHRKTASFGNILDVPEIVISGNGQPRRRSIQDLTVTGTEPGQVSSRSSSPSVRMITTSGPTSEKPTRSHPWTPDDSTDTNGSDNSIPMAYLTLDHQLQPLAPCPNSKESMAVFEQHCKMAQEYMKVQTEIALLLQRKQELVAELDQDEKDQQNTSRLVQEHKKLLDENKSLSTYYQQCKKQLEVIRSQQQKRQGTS
# [3] = molecular target: T1, Mitogen-activated protein kinase kinase kinase 7 (Homo sapiens); settings: at 10 µM
# [4] = molecular target: T2, Serine/threonine-protein kinase TAO1 (Homo sapiens) (UniProt Q7L7X3); settings: at 1 µM
# T2 sequence (whole entry): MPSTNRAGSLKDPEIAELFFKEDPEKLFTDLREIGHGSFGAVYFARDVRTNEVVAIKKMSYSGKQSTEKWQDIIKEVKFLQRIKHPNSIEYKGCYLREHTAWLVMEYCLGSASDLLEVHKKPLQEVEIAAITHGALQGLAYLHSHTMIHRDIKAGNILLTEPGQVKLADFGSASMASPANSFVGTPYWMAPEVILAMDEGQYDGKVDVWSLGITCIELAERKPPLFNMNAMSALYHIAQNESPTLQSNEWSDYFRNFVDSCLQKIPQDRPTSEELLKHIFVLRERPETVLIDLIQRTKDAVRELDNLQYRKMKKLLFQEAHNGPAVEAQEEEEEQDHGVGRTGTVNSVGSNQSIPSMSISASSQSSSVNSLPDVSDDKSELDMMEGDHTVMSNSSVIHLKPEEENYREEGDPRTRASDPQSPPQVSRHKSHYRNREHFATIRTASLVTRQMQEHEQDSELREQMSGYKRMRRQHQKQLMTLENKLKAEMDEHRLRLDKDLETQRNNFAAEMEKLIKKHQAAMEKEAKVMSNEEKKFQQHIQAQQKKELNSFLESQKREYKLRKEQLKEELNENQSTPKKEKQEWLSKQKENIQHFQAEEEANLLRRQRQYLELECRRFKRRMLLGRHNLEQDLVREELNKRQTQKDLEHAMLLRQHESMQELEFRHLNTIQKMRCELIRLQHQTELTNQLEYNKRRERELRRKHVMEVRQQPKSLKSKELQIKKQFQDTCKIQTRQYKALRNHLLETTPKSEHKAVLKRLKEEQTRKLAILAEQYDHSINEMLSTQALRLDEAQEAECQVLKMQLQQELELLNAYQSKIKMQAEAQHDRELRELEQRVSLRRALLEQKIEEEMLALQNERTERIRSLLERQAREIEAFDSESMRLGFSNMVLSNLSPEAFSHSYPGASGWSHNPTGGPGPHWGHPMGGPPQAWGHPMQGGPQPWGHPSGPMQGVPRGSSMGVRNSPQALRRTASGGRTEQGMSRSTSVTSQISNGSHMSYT
# [5] = molecular target: T2, Serine/threonine-protein kinase TAO1 (Homo sapiens); settings: at 10 µM
# [6] = molecular target: T3, Serine/threonine-protein kinase TAO2 (Homo sapiens) (UniProt Q9UL54); settings: at 1 µM
# T3 sequence (whole entry): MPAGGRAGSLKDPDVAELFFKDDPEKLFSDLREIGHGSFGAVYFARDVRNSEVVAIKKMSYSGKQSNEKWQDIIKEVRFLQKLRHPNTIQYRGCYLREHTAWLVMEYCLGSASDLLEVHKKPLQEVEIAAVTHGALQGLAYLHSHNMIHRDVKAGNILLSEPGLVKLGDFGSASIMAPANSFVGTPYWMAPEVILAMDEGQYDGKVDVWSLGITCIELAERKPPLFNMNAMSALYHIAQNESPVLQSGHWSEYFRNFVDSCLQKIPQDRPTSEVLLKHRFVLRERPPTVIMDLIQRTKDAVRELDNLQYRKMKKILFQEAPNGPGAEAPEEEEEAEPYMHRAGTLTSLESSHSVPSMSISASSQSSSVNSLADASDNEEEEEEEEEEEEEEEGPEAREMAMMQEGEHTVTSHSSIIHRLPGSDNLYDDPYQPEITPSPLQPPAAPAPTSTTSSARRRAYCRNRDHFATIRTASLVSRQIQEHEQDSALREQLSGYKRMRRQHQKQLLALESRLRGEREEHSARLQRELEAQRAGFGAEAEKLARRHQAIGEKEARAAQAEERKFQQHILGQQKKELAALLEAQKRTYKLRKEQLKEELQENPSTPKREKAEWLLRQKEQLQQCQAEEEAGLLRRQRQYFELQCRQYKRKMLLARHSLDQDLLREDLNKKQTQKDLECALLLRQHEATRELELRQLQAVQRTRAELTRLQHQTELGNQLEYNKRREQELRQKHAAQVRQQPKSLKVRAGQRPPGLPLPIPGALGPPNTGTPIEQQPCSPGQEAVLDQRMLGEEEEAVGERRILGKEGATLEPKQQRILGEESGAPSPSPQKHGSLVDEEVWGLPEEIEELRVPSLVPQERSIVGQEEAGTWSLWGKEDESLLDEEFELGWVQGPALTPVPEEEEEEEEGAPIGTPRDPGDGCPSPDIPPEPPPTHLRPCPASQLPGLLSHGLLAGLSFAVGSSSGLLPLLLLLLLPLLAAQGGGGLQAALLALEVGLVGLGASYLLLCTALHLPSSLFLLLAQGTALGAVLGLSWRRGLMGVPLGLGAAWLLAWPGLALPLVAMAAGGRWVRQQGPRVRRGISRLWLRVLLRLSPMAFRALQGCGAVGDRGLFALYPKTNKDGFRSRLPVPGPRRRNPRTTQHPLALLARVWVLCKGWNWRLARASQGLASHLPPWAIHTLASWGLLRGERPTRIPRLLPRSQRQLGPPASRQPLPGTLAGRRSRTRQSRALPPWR
# [7] = molecular target: T3, Serine/threonine-protein kinase TAO2 (Homo sapiens); settings: at 10 µM
compound,measurement,setting,value
CC(=O)c1ccc(N2CCOCC2)cc1O,residual activity,[1],101%
same,residual activity,[2],93%
same,residual activity,[3],90%
same,residual activity,[4],103%
same,residual activity,[5],95%
same,residual activity,[6],92%
same,residual activity,[7],94%
